Compounds with a hit are over-represented: about 2.4% of the library has one in this group of screens.
TDP1 block = qHTS Assay for Inhibitors of Tyrosyl-DNA Phosphodiesterase (TDP1). Tyrosyl-DNA phosphodiesterase 1 (Homo sapiens), Q9NUW8. recombinant TDP1, AlphaScreen DNA substrate cleavage. Potency, µM (top dose mostly 130 µM), for the others: at the highest dose activity change, negative = inhibition, hits mostly inhibitors. hit rate 0.28% among 350,000. AID 485290, 2010; active = well fitted curve in the direction sought with a large enough effect; inconclusive = small, poorly fitted or top-dose-only effect, or another doubt; inactive = no such curve, though single readings can be large; an effect the other way counts as inactive or inconclusive; note: % is set by controls: 0 for no effect and ±100 for the full control effect; nearly all actives have a fitted effect of over 40% in size
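Enzyme-compound mixtures sat 15 min at room temperature, followed by a 5 min reaction with 15 nM final substrate and 10 min with AlphaScreen beads. Recombinant human Tdp1 was used at 1 nM final.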
12-LOX inh = Primary qHTS assay for inhibitors of human arachidonate 12S-lipoxygenase (ALOX12): Round 2; Polyunsaturated fatty acid lipoxygenase ALOX12 (Homo sapiens), P18054; purified 12hLO, xylenol orange hydroperoxide absorbance; Potency, µM (titrated, usually from 108 µM), without a hit: top-dose activity change, negative = inhibition, actives largely listed as inhibitors; hit rate 1.1% among 580,000; active = well fitted curve in the direction sought with a large enough effect; inconclusive = small, poorly fitted or top-dose-only effect, or another doubt; inactive = no such curve, though single readings can be large; an effect the other way counts as inactive or inconclusive; note: % is set by controls: 0 for no effect and ±100 for the full control effect
Target sequence (P18054 whole entry, looked up): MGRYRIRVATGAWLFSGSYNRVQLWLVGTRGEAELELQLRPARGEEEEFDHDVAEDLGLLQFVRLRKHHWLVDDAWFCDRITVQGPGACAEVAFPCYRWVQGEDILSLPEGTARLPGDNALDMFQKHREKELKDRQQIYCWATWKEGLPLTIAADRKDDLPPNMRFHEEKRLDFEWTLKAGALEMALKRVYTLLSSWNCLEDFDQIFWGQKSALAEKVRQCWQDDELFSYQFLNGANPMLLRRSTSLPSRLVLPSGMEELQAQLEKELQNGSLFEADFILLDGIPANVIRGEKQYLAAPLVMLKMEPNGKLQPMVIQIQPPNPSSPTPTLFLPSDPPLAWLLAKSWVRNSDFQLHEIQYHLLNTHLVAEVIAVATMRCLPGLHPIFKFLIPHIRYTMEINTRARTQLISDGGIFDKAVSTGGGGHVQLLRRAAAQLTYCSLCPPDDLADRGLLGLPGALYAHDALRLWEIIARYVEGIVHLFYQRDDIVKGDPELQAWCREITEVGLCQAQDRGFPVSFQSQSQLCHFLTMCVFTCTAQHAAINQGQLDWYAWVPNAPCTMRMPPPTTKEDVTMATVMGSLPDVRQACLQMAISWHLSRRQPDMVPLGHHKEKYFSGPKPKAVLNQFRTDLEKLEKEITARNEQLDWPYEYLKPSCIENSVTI
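Purified human 12hLO at 150 nM in 25 mM Hepes, 0.01% Triton X-100, pH 7.0, preincubated 15 min at room temperature with compound. Reaction started with 40 uM arachidonic acid, 30 min at room temperature. Hydroperoxide measured by Fe-xylenol orange, 573/405 nm absorbance ratio.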
ClpP mod = qHTS Assay for Activators of ClpP. hit rate 1.9% among 340,000. ATP-dependent Clp protease proteolytic subunit (Bacillus subtilis (strain 168)), P80244. Potency, µM (top dose mostly 57.5 µM), for the others: top-dose activity change, negative = active. purified B. subtilis ClpP, FRET peptide cleavage, 20 min; active = well fitted falling curve with a large enough effect; inconclusive = small, poorly fitted or top-dose-only effect; inactive = no such curve, though single readings can be large or run the other way; note: the source files actives as falling curves though it sought activators and does not explain the sign; nearly all actives have a fitted effect of over 65% in size
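Purified B. subtilis ClpP, 10 microg/mL final in Tris/HCl pH8 with KCl, BSA, glycerol and Tween-20, cleaved an Abz/nitrotyrosine-quenched decapeptide. Fluorescence (ex 320, em 430) was read at 0 and 20 min at room temperature. Delta was normalized to 5.8 microM ADEP and DMSO/no-enzyme controls.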
Rango release inh = qHTS Assay for Inhibitors of RanGTP induced Rango (Ran-regulated importin-beta cargo) - Importin beta complex dissociation. Snurportin-1 (Homo sapiens) + GTP-binding nuclear protein Ran (Homo sapiens) + Importin …. Biochemical FRET Rango-importin beta, RanGTP-induced dissociation. Potency, µM (titrated, usually from 46.1 µM), for inactives: top-dose activity change, negative = inhibition. hit rate 0.071% among 340,000. AID 540253, 2011; note: % of control where 0% means no effect; nearly all actives have a fitted effect of over 45% in size
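Compounds sat 5 min at room temperature with 0.1 uM Rango biosensor plus 0.25 uM importin beta, then FRET pre-read. RanGTP-RCC1 (0.6 uM Ran, 2mM GTP, 0.2 uM RCC1) added for 45 min, and the CFP/YFP post-read measured blocked complex dissociation.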
PTAP TSG101 blk = qHTS Assay for Iinhibitors of HIV-1 Budding by Blocking the Interaction of PTAP/TSG101. 340,000 tested, under 10 active. Fluorescence polarization, FITC-PTAP peptide / Tsg101 binding. Tumor susceptibility gene 101 protein (Homo sapiens), Q99816. Potency, µM (top dose mostly 115 µM), inactives show at the highest dose activity change, negative = inhibition, most hits filed as inhibitors; active = well fitted inhibition curve with a large enough effect in the main read-out, with a control signal flat, not every such curve was filed as active; inconclusive = small, poorly fitted or top-dose-only effect, or effect the other way, or a change in a side signal; inactive = no such curve, though single readings can be large or run the other way; note: % of control where 0% means no effect
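Compounds were pin-transferred onto Tsg101 binding domain (10 uM final) in HEPES pH 7.5 buffer, then FITC-PTAP peptide was added at 50 nM final. After 20 min at RT, polarization reported peptide displacement across a qHTS concentration series.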
Rango-impB inh = qHTS Assay for Inhibitors of Rango (Ran-regulated importin-beta cargo) - Importin beta complex formation | Importin subunit beta-1 (Homo sapiens), Q14974 | Rango CFP/YFP FRET sensor + importin beta, 45 min | Potency, µM (highest dose often 92.2 µM), inactives show top-dose inhibition of complex formation | hit rate 0.031% among 340,000 | AID 540263, 2011;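 note: 0% = DMSO wells and 100% = buffer wells lacking importin beta; nearly all actives have a fitted effect of over 15% in size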
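FRET biosensor Rango (snurportin 1 IBB between N-terminal EYFP and C-terminal Cerulean), 50 nM in PBS/1 mM DTT/0.02% Tween-20/0.1% BSA, preincubated 5 min RT with compound; 0.125 microM importin beta added, 45 min RT, CFP/YFP FRET ratio read.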
Starred values were filed as active, the others as inactive; [ ] = remark or other dose. Unless noted, calls come from the whole dose curve. Potency is the fitted concentration of half-maximal effect.

Results for COc1ccc(NC(=O)/C(C#N)=C\c2ccc(OCc3ccc(C(=O)O)cc3)c(OC)c2)cc1 ?
TDP1 block: inconclusive; 12-LOX inh: -1.0%; Rango release inh: 17.1%; PTAP TSG101 blk: -2.0%; Rango-impB inh: 0.0%

What do the screens show for `CCOC(=O)c1ccccc1NC(=O)Nc1cccc(Cl)c1`?
12-LOX inh: 8.3%

What do the screens show for `CCn1nnc(NC(=O)c2ccc(-c3ccc(Cl)cc3)o2)n1`?
TDP1 block: 2.1%; 12-LOX inh: 0.0%; ClpP mod: 11.2µM*; Rango release inh: -14.1%; PTAP TSG101 blk: -2.4%; Rango-impB inh: -4.0%

How did CCOc1cc(/C=C/c2nc3ccccc3s2)ccc1O do in these assays?
12-LOX inh: 39.8µM*

What do the screens show for `Cc1nc2ccccc2c(C)c1C(=O)c1ccc(Cl)cc1`?
12-LOX inh: 7.94µM*

How did CC(OC(=O)c1ccccc1NCCO)C(=O)NCC(=O)Nc1ccc(F)c(F)c1F (stereo not drawn) do in these assays?
TDP1 block: 0.5%; 12-LOX inh: -22.3%; ClpP mod: 15.8µM*; Rango release inh: -9.7%; Rango-impB inh: -1.7%

How did O=C(NCCc1nc2ccccc2[nH]1)c1ccc(N2CCCN(Cc3ccc(F)cc3)C2=O)cc1 do in these assays?
12-LOX inh: 3.1%

Results for O=C1NCc2ccccc2CC12CCN(Cc1ccnc3ccccc13)CC2 ?
12-LOX inh: 28.2µM*

What do the screens show for `CN(Cc1ccccc1)Cc1c(O)ccc2ccccc12`?
12-LOX inh: 0.794µM*; ClpP mod: -2.4%; Rango release inh: 6.8%; PTAP TSG101 blk: -3.0%; Rango-impB inh: 0.6%

How did Cc1cc(C)n(-c2ncnc3sc(C)c(C)c23)n1 do in these assays?
TDP1 block: -2.6%; 12-LOX inh: 0.0%; ClpP mod: 31.6µM*; Rango release inh: -15.8%; PTAP TSG101 blk: -3.5%; Rango-impB inh: -0.2%

How did CC(C)CCNC(=O)c1ccc2c(c1)NC(=O)C(CS(=O)(=O)Cc1cccc(Br)c1)N2 (stereo not drawn) do in these assays?
TDP1 block: 7.4%; 12-LOX inh: -30.0%; ClpP mod: inconclusive

What do the screens show for `O[C@@H]1CC(CNCc2ccccn2)(COc2cccnc2)C[C@@H]1O` (stereo partly drawn)?
12-LOX inh: 26.7%

How did CCCCCCOc1ccc(C(=O)CCN(C)C)cc1 do in these assays?
12-LOX inh: 31.6µM*

How did COC(=O)Cc1cc(=O)n2[nH]c(NCc3ccc(Cl)cc3)nc2n1 do in these assays?
12-LOX inh: 34.9%

What do the screens show for `N#Cc1nc(-c2cccs2)oc1N1CCN(c2ccccc2)CC1`?
TDP1 block: -5.2%; 12-LOX inh: 20.9%; ClpP mod: 28.2µM*; Rango release inh: 9.6%; PTAP TSG101 blk: -4.9%; Rango-impB inh: 4.2%

How did CCNc1oc(-c2cccc3ccccc23)nc1C#N do in these assays?
TDP1 block: -3.1%; 12-LOX inh: 0.1%; ClpP mod: -104.1%; Rango release inh: inconclusive; PTAP TSG101 blk: 4.2%; Rango-impB inh: inconclusive

Screening results (PubChem)
